These results are taken from PubChem BioAssay.

Calls of active or inactive are those of the source. Unless noted, no rule for the calls is given here.

The nature of one assay: inhibitors of Cryptococcus chitosan production, flow cytometry, Cibacron Brilliant Red staining (AID 1347148).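 Also: compound exposure lasted three days at 37 degrees C.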 To be noted: Cryptococcus neoformans chitosan, stronger effect = lower value; at 10 µM unless noted. For orientation: A flow cytometer gives signals particle by particle.
Consider `O=c1c(O)c(-c2ccc(O)c(O)c2)oc2cc(O)cc(O)c12`, for which the fold fluorescence is 2.95 [at 165.4 µM] (active).
Still for that read-out and setting: the value for `Cc1[nH]c(=O)c(C#N)cc1-c1ccncc1` was 6.33 [at 236.7 µM] (inactive).
The same measure, in the same setting: the value for `COC(=O)Nc1nc2ccc(C(=O)c3cccs3)cc2[nH]1` was 18.7 [at 165.9 µM] (inactive); that for `CN(Cc1cnc2nc(N)nc(N)c2n1)c1ccc(C(=O)N[C@@H](CCC(=O)O)C(=O)O)cc1` was 3.97 [at 117.8 µM] (inactive).

Another assay is described as follows: modifiers of HSF1 nuclear foci, imaging, Selleck Cancer Library (AID 1347162; in the data active = plate-normalised HSF1 focus index below about 0.46). The following applies: human cells, at 10 µM; SSMD: measured here: HSF1 foci SSMD mean; cell count: measured here: cell number; plate-normalised HSF1 focus index: stronger effect = lower value.
`Cc1ccc(NC(=O)c2ccc(CN3CCN(C)CC3)cc2)cc1Nc1nccc(-c2cccnc2)n1`: the SSMD stood at 2.47, the cell count is 6720 and the plate-normalised HSF1 focus index was 1.13 (inactive).
The corresponding values for `CNNCc1ccc(C(=O)NC(C)C)cc1` are 2.76, 7850 and 1.17 (inactive).
With `O=NN(CCCl)C(=O)NC1CCCCC1`, the SSMD was 0.27, the cell count is 6620 and the plate-normalised HSF1 focus index is 1.01 (inactive).
The corresponding values for `COc1cc2c(N3CCN(C(=O)Nc4ccc(OC(C)C)cc4)CC3)ncnc2cc1OCCCN1CCCCC1` are 0.871, 7020 and 1.05 (inactive).
With `COC(=O)Nc1nc2ccc(C(=O)c3cccs3)cc2[nH]1`, the SSMD stood at 3.16, the cell count came out at 6830 and the plate-normalised HSF1 focus index is 1.2 (inactive).
The matching figures for `CN(Cc1cnc2nc(N)nc(N)c2n1)c1ccc(C(=O)N[C@@H](CCC(=O)O)C(=O)O)cc1`: 2.25, 7580 and 1.08 (inactive).

A short description of a further assay: phospholipid biosynthesis inhibitors in animal cells, primary screen, cell-based, LOPAC library, screen 4 (AID 1347384). The following applies: phospholipid biosynthesis inhibition screen, at 10 µM.
Consider `NNc1nncc2ccccc12`, for which the molecule was called inactive.
Same read-out and setting: to `CN(CCOc1ccc(NS(C)(=O)=O)cc1)CCc1ccc(NS(C)(=O)=O)cc1` belongs “inactive”; to `O=NN(CCCl)C(=O)NCCCl`, “inactive”.
Regarding `Cc1cn[nH]c1`, the outcome was inactive.
Still for that read-out and setting: to `O=c1c(O)c(-c2ccc(O)c(O)c2)oc2cc(O)cc(O)c12` belongs “inactive”.
The same measure, in the same setting: the value for `Cc1[nH]c(=O)c(C#N)cc1-c1ccncc1` was “inactive”.
Regarding `CCCN(CCC)C(=O)C(CCC(=O)O)NC(=O)c1ccccc1` (stereo not drawn), the call was inactive.
On the same count and under the same terms, to `CC(=O)O[C@]1(C(C)=O)CC[C@H]2[C@@H]3C=C(Cl)C4=CC(=O)[C@@H]5C[C@@H]5[C@]4(C)[C@H]3CC[C@@]21C` belongs “inactive”.
On the same count and under the same terms, the value for `COC(=O)Nc1nc2ccc(C(=O)c3cccs3)cc2[nH]1` was “inactive”; that for `Cn1c(=O)c2c(ncn2C)n(C)c1=O` was “inactive”; that for `CN(Cc1cnc2nc(N)nc(N)c2n1)c1ccc(C(=O)N[C@@H](CCC(=O)O)C(=O)O)cc1` was “inactive”.
